TDP-43 yeast inh: rescues yeast growth from TDP-43 toxicity; 1.8% of 410,000 active; Potency, µM (series often up to 46.1 µM), inactives show at the highest dose growth rescue (activation), actives largely listed as activators; TDP-43 expressing yeast growth rescue, BacTiter-Glo, 24 h; AID 652104; further: % of control where 0% means no effect; nearly all actives have a fitted effect of over 50% in size
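Growth rescue of TDP-43-toxic yeast measured as ATP luminescence (BacTiter-Glo). Cells grown to mid-log in raffinose, induced in galactose at OD600=0.02, exposed to compound 24 hr at 30 deg C.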
FUS yeast rescue: suppressors of FUS proteinopathy in yeast | S. cerevisiae FUS-expressing, growth rescue, OD600, 24 h | Potency, µM (highest dose often 76.6 µM), usual class: activators | 0.24% of 390,000 active | AID 1347120;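 further: plate controls were DMSO vehicle for no effect and reference control for full effect; nearly all actives have a fitted effect of over 55% in size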
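Yeast FUS proteinopathy model; galactose-induced FUS (2%), starting OD 0.005. Cpds in dilution series, 24hr, 30C, 99% humidity. Abs 600 nm growth. Pos ctrl CP55940 (top 92uM final); neg ctrl DMSO.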
aSyn rescue: inhibitors of alpha-synuclein toxicity in yeast. Yeast expressing alpha-synuclein, growth rescue, BacTiter-Glo, 24 h. Potency, µM (highest dose often 46.1 µM), inactives show at the top dose growth rescue (activation), actives largely listed as activators. 0.14% of 370,000 active. AID 652106; further: % of control where 0% means no effect; nearly all actives have a fitted effect of over 65% in size
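Readout is rescue of growth in alpha-synuclein-expressing yeast, so inhibitors of toxicity appear as activators. Growth after 24 hr at 30 deg C in galactose medium is quantified by luminescence.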
Abeta yeast res: restores growth of yeast expressing A-beta42 peptide; yeast expressing A-beta42, growth rescue, OD600, 48 h; response scale: 0% DMSO, 100% iron-clioquinol control; Potency, µM (titrated, usually from 46.1 µM), usual class: activators; 0.063% of 410,000 active; AID 1347071; further: nearly all actives have a fitted effect of over 55% in size
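Yeast A-beta toxicity model in growth medium with pinned compounds, 48 h at 30 C; growth read as absorbance at 600 nm. Normalized to FeCl3/clioquinol equimolar mix (positive) and DMSO (negative).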
* marks the source's active call; other numbers are inactive results; i = inactive; ? = inconclusive; . = not tested or not shown. The list is not random: actives were taken first. Their share in the collection is about 2.1%. The call rests on the fitted dose curve; in most records, active means well fitted curve in the direction sought with a large enough effect; inconclusive means small, poorly fitted or top-dose-only effect, or another doubt; inactive means no such curve, though single readings can be large; an effect the other way counts as inactive or inconclusive. Potency means the concentration at half of the fitted maximal effect.

SMILES	TDP-43 yeast inh	FUS yeast rescue	aSyn rescue	Abeta yeast res
Cc1ccc(C(=O)N/C(=C/c2ccco2)C(=O)Nc2cccc(C)c2)cc1	4.9%	31.6µM*	9.1%	i
COc1cccc(OC)c1NC(=O)OC1CCC12CCC(c1ccccc1)CC2 (stereo unspecified)	.	i	.	.
Cc1nc(N2CCOCC2)c2c(C(=O)N3CCN(c4cccc(C(F)(F)F)c4)CC3)c(C)oc2n1	?	i	.	i
CCc1ccccc1NC(=O)N1CCOc2ccccc21	?	i	.	i
CC(C)S(=O)(=O)c1oc(-c2cccs2)nc1S(=O)(=O)c1ccc(F)cc1	8.91µM*	i	.	i
CCc1cccc(NC(=O)c2cccc3c2C(=O)N(CC2CCCO2)C3)c1 (stereo unspecified)	17.8µM*	i	-15.4%	i
COc1ccccc1N1CCN(C(=O)c2cc(C3CC3)on2)CC1	12.6µM*	i	1.2%	i
CCN(CC)C(=O)CSc1nc2ccc(NC(=O)CSc3nnc(N)s3)cc2s1	-4.8%	10µM*	0.1%	i
O=C(CSC1=NNC(c2ccccn2)S1)Nc1ccccc1 (stereo unspecified)	12.6µM*	i	20.6%	?
COC(=O)[C@]12C[C@H](CC(=O)N3CCOCC3)C(=O)N(CCc3ccc(OC)c(OC)c3)C1=C[C@H](COCc1ccccc1)O[C@@H]2C	.	i	.	.
O=C(Nc1nc2c(s1)CCCC2)Oc1ccccc1	1.2%	i	0.6%	i
COc1ccc(C(=O)Nc2ccccc2N2CCCCC2)cc1[N+](=O)[O-]	17.8µM*	i	-2.7%	i
C=CCN1C(=O)[C@@H](CC(=O)N2CCOCC2)[C@]2(C(=O)OC)CCCCC=C12	.	i	.	.
CCc1nc(-c2ccccc2O)n(-c2ccccc2)n1	14.1µM*	i	-8.7%	i
CCOC(=O)[C@]12CCCC=C1N(Cc1ccc(OC)cc1)C(=O)[C@@H]2CC(=O)NCC12CC3CC(CC(C3)C1)C2	.	17.8µM*	.	.
O=C(Cc1ccccc1Cl)NO	.	.	2.5%	.
O=S(=O)(NCC(c1cccs1)S(=O)(=O)c1ccccc1)c1ccc(F)cc1 (stereo unspecified)	3.55µM*	i	.	i
CCOC(=O)c1cnc2ccc(OCC)cc2c1NCCc1ccc(OC)c(OC)c1	15.2%	i	.	i
Cc1ccc2c(c1)C(CS(=O)(=O)NC1CCCC1)NC2 (stereo unspecified)	.	i	.	.
CC1CCN2c3ccccc3CC3(C(=O)OC(C)(C)OC3=O)C2C1 (stereo unspecified)	.	.	8.5%	.
Cc1nn2c3c(cnc2c1-c1ccc(F)cc1)C(=O)CC(c1ccccc1)C3 (stereo unspecified)	3.9%	i	.	i
CCc1nc(N2CCN(C(=O)CCCl)CC2)c2c3c(sc2n1)CCCC3	20µM*	i	9.9%	i
Cc1nn(-c2cccc(C(F)(F)F)c2)c(Cl)c1/C=N/Nc1cccc(C(=O)O)c1	?	i	-14.2%	i
O=C(NCc1ccc(Cl)cc1)NC1COc2ccccc2C1 (stereo unspecified)	4.9%	i	.	i
Cc1nn2c(-c3ccccc3)nnc2c2ccccc12	17.8µM*	i	?	i
SMILES	TDP-43 yeast inh	FUS yeast rescue	aSyn rescue	Abeta yeast res
Cc1csc(NC(=O)C(C)Oc2ccc(Br)cc2)n1 (stereo unspecified)	35.5µM*	i	-15.8%	i
CCOc1ccc(C(=O)Nc2ccccc2C(=O)OCc2cc(=O)n3nc(C4CC4)sc3n2)cc1	3.3%	i	.	i
CC(/C=N/n1c(COc2ccccc2)n[nH]c1=S)=C\c1ccccc1	11.2µM*	i	.	i
O=C(Nc1ccc(Cl)cc1)N1CCC(c2nc(-c3ccccc3Cl)no2)CC1	17.8µM*	i	13.8%	i
CCOC(=O)[C@]12CCCC=C1N(Cc1ccc(OC)cc1)C(=O)[C@@H]2CC(=O)N1CCCC1	.	i	.	.
C=CCNc1nc2cc(-c3ccccc3C)sc2c(=O)n1C	35.5µM*	i	5.9%	i
Fc1ccc(CNc2ncnc3nc[nH]c23)cc1	.	.	-3.5%	.
Cc1c(CCNC(=O)c2ccc(Br)o2)sc2nc(-c3ccc(Cl)cc3)nn12	?	i	.	i
CCc1c(C(=O)NCCc2ccc(N3CCCCC3)cc2)[nH]c2ccc(Cl)cc12	.	.	-11.6%	.
Cc1csc2nc(-c3cccc(NC(=O)c4ccccc4F)c3)cn12	-9.6%	i	-13.2%	i
CCC(C)NC(=O)CSc1c2c(nc3cc(Cl)ccc13)CCCC2 (stereo unspecified)	0.0%	i	.	i
CC(C)OC(=O)C1=CNCC(C)(C)c2c1[nH]c1cc(F)ccc21	.	i	.	.

Compound activity from PubChem.
